Measured values published in PubChem BioAssay AID1159580 (chemical genetic matrix, 2015).
Screen size: about 5,500 compounds; about 2,000 (36%) were called active. About 18% were inconclusive and are not listed. Rule as the data show it: active = normalized growth mostly below about 0.91 (no sharp cut-off); inconclusive = no clear call, values can overlap the other calls; inactive = mostly above about 0.92. Some of the results follow.

Assay: chemical genetic growth profiling, strain panel (AID 1159580);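 also: tested at 20 µM; growth read once vehicle control cultures reached saturation at 30 °C; 1 = growth at the plate median or of vehicle wells; lower values mean less growth of the strain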
Conditions: growth OD

Measured: normalized growth

O=c1oc2ccccc2c(O)c1Cc1c(O)c2ccccc2oc1=O
active: S. cerevisiae deletion strains, locus YKL085W, strain MDH1 (second series), stronger effect = lower value 0.923 | S. cerevisiae deletion strains, locus YKL085W, strain MDH1, stronger effect = lower value 0.923
inactive: S. cerevisiae deletion strains, locus YJR066W, strain TOR1, stronger effect = lower value 0.859 | S. cerevisiae deletion strains, locus YKL009W, strain mrt4, stronger effect = lower value 0.944 | S. cerevisiae deletion strains, locus YKL068W, stronger effect = lower value 0.959 | S. cerevisiae deletion strains, locus YKL160W, strain elf1, stronger effect = lower value 1.01 | S. cerevisiae deletion strains, locus YKR001C, strain vps1, stronger effect = lower value 0.962 | S. cerevisiae deletion strains, locus YKR026C, strain gcn3, stronger effect = lower value 1.02 | S. cerevisiae deletion strains, locus YKR091W, strain srl3, stronger effect = lower value 0.999 | S. cerevisiae deletion strains, locus YLL001W, strain dnm1, stronger effect = lower value 1.03 | S. cerevisiae deletion strains, locus YLL026W, stronger effect = lower value 0.996 | S. cerevisiae deletion strains, locus YLL041C, strain sdh2, stronger effect = lower value 0.987 | S. cerevisiae deletion strains, locus YLR027C, strain aat2, stronger effect = lower value 0.992 | S. cerevisiae deletion strains, locus YLR039C, strain RIC1, stronger effect = lower value 1.01 | S. cerevisiae deletion strains, locus YLR058C, strain SHM2, stronger effect = lower value 1 | S. cerevisiae deletion strains, locus YLR102C, strain apc9, stronger effect = lower value 0.964 | S. cerevisiae deletion strains, locus YLR113W, strain HOG1, stronger effect = lower value 0.965 | S. cerevisiae deletion strains, locus YLR221C, strain rsa3, stronger effect = lower value 0.994 | S. cerevisiae deletion strains, locus YLR258W, strain gsy2, stronger effect = lower value 1 | S. cerevisiae deletion strains, locus YLR262C, strain YPT6 (second series), stronger effect = lower value 0.975 | S. cerevisiae deletion strains, locus YLR262C, strain YPT6, stronger effect = lower value 1.01 | S. cerevisiae deletion strains, locus YLR268W, strain sec22, stronger effect = lower value 1 | S. cerevisiae deletion strains, locus YLR320W, strain mms22, stronger effect = lower value 0.989 | S. cerevisiae deletion strains, locus YLR330W, strain CHS5, stronger effect = lower value 0.993 | S. cerevisiae deletion strains, locus YLR342W, strain FKS1 (second series), stronger effect = lower value 1.03 | S. cerevisiae deletion strains, locus YLR342W, strain FKS1, stronger effect = lower value 1 | S. cerevisiae deletion strains, locus YLR357W, strain rsc2, stronger effect = lower value 1.01 | S. cerevisiae deletion strains, locus YLR370C, strain arc18, stronger effect = lower value 1 | S. cerevisiae deletion strains, locus YLR371W, strain rom2, stronger effect = lower value 0.968 | S. cerevisiae deletion strains, locus YLR384C, strain iki3, stronger effect = lower value 1 | S. cerevisiae deletion strains, locus YLR418C, strain cdc73, stronger effect = lower value 0.948 | S. cerevisiae deletion strains, locus YML016C, strain PPZ1, stronger effect = lower value 1 | S. cerevisiae deletion strains, locus YML032C, strain rad52, stronger effect = lower value 0.986 | S. cerevisiae deletion strains, locus YML120C, strain ndi1, stronger effect = lower value 1.02 | S. cerevisiae deletion strains, locus YML124C, strain tub3, stronger effect = lower value 0.961 | S. cerevisiae deletion strains, locus YMR058W, strain fet3, stronger effect = lower value 1 | S. cerevisiae deletion strains, locus YMR078C, strain ctf18, stronger effect = lower value 0.958 | S. cerevisiae deletion strains, locus YMR125W, strain sto1, stronger effect = lower value 1.02 | S. cerevisiae deletion strains, locus YMR129W, stronger effect = lower value 1.01 | S. cerevisiae deletion strains, locus YMR205C, strain PFK2, stronger effect = lower value 1 | S. cerevisiae deletion strains, locus YMR223W, strain ubp8, stronger effect = lower value 0.953 | S. cerevisiae deletion strains, locus YMR231W, strain pep5, stronger effect = lower value 1 | S. cerevisiae deletion strains, locus YMR307W, strain GAS1, stronger effect = lower value 0.947 | S. cerevisiae deletion strains, locus YNL067W, strain RPL9B, stronger effect = lower value 0.987 | S. cerevisiae deletion strains, locus YNL071W, strain lat1, stronger effect = lower value 1.02 | S. cerevisiae deletion strains, locus YNL128W, strain TEP1, stronger effect = lower value 0.998 | S. cerevisiae deletion strains, locus YNL153C, strain GIM3, stronger effect = lower value 1 | S. cerevisiae deletion strains, locus YNL183C, strain NPR1, stronger effect = lower value 0.949 | S. cerevisiae deletion strains, locus YNL209W, strain ssb2, stronger effect = lower value 0.999 | S. cerevisiae deletion strains, locus YNL233W, strain BNI4, stronger effect = lower value 1 | S. cerevisiae deletion strains, locus YNL248C, strain rpa49, stronger effect = lower value 1.05 | S. cerevisiae deletion strains, locus YNL250W, strain rad50, stronger effect = lower value 0.958 | S. cerevisiae deletion strains, locus YNL271C, strain bni1, stronger effect = lower value 0.942 | S. cerevisiae deletion strains, locus YNL298W, strain CLA4, stronger effect = lower value 0.932 | S. cerevisiae deletion strains, locus YNL307C, strain MCK1, stronger effect = lower value 0.973 | S. cerevisiae deletion strains, locus YNL322C, strain KRE1 (second series), stronger effect = lower value 0.98 | S. cerevisiae deletion strains, locus YNL322C, strain KRE1, stronger effect = lower value 0.987 | S. cerevisiae deletion strains, locus YNR049C, strain mso1, stronger effect = lower value 0.996 | S. cerevisiae deletion strains, locus YNR052C, strain pop2, stronger effect = lower value 0.97 | S. cerevisiae deletion strains, locus YOL012C, strain htz1 1.21 | S. cerevisiae deletion strains, locus YOL147C, strain pex11, stronger effect = lower value 0.961 | S. cerevisiae deletion strains, locus YOR001W, strain rrp6, stronger effect = lower value 0.997 | S. cerevisiae deletion strains, locus YOR061W, strain CKA2, stronger effect = lower value 1 | S. cerevisiae deletion strains, locus YOR069W, strain VPS5, stronger effect = lower value 0.99 | S. cerevisiae deletion strains, locus YOR070C, strain gyp1, stronger effect = lower value 1 | S. cerevisiae deletion strains, locus YOR080W, strain dia2, stronger effect = lower value 1 | S. cerevisiae deletion strains, locus YOR083W, strain WHI5, stronger effect = lower value 0.968 | S. cerevisiae deletion strains, locus YOR106W, strain vam3, stronger effect = lower value 1.04 | S. cerevisiae deletion strains, locus YOR136W, strain idh2, stronger effect = lower value 0.988 | S. cerevisiae deletion strains, locus YOR144C, strain elg1, stronger effect = lower value 0.968 | S. cerevisiae deletion strains, locus YOR184W, strain ser1, stronger effect = lower value 0.978 | S. cerevisiae deletion strains, locus YOR231W, strain MKK1, stronger effect = lower value 0.954 | S. cerevisiae deletion strains, locus YOR265W, strain rbl2, stronger effect = lower value 1 | S. cerevisiae deletion strains, locus YOR270C, strain vph1, stronger effect = lower value 1.06 | S. cerevisiae deletion strains, locus YOR290C, strain snf2, stronger effect = lower value 1.01 | S. cerevisiae deletion strains, locus YOR316C, strain cot1, stronger effect = lower value 0.968 | S. cerevisiae deletion strains, locus YPL051W, strain arl3, stronger effect = lower value 1 | S. cerevisiae deletion strains, locus YPL078C, strain atp4, stronger effect = lower value 1.02 | S. cerevisiae deletion strains, locus YPL106C, strain sse1, stronger effect = lower value 0.952 | S. cerevisiae deletion strains, locus YPL240C, strain hsp82, stronger effect = lower value 0.997 | S. cerevisiae deletion strains, locus YPL241C, strain CIN2, stronger effect = lower value 0.987 | S. cerevisiae deletion strains, locus YPL256C, strain CLN2, stronger effect = lower value 0.914 | S. cerevisiae deletion strains, locus YPR119W, strain clb2, stronger effect = lower value 0.966 | S. cerevisiae deletion strains, locus YPR141C, strain kar3, stronger effect = lower value 0.948 | S. cerevisiae deletion strains, locus YPR163C, strain tif3, stronger effect = lower value 0.958 | S. cerevisiae deletion strains, locus YPR167C, strain met16, stronger effect = lower value 0.958 | S. cerevisiae deletion strains, strain wtn01, stronger effect = lower value 0.978 | S. cerevisiae strains, strain wild type, stronger effect = lower value 0.998
